Experimental data from the supplement of paper PMC11732987, “Enantioselective OTUD7B fragment discovery through chemoproteomics screening and high-throughput optimisation” (Communications Chemistry, 2025).

How the values were obtained:
Test in all cases: log2 ratio of Biotin-Ahx-Ub-VS probe labelling (fragment/DMSO); higher = less target engagement (more negative = stronger competition), active = hit call of the paper (q ≤ 0.05, log2 ratio ≤ -1)
Conditions in all cases: compound concentration: 200 uM; treatment time: 3 h
[1] = target: T1, USP19 (UniProt O94966)
T1 sequence (whole entry): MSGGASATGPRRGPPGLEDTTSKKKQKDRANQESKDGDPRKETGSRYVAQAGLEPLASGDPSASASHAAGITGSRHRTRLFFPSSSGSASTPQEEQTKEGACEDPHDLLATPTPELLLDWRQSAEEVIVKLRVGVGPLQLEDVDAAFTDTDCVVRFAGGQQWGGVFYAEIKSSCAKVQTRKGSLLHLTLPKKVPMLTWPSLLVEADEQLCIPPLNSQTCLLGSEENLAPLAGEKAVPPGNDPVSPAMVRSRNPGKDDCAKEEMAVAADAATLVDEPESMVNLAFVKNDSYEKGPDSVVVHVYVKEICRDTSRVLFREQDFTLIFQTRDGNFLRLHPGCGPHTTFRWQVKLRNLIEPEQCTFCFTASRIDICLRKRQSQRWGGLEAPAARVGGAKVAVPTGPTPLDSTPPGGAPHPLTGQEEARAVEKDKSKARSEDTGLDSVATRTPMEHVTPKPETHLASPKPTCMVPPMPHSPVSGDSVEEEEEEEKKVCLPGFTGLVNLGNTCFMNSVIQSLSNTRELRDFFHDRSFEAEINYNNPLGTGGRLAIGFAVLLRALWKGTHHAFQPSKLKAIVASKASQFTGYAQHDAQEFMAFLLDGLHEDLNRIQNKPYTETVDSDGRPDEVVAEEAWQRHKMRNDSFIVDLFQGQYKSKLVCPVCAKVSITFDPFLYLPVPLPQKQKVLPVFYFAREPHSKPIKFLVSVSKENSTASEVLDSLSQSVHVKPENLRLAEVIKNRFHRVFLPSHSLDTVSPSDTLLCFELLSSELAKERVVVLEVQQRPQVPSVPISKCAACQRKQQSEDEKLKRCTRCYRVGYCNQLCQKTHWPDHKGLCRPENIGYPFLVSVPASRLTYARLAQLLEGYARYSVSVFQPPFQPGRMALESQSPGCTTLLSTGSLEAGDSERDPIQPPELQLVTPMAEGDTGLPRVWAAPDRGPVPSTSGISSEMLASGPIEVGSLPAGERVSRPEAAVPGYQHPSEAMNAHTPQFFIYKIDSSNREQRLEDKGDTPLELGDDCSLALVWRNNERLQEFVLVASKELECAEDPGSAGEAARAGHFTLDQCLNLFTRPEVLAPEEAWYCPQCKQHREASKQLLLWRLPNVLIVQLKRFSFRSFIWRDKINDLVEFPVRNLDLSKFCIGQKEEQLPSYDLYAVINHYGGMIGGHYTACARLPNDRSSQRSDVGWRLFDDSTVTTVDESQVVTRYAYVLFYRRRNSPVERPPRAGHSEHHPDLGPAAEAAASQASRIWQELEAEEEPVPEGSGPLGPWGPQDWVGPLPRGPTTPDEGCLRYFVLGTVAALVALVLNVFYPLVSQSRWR
How it was run: (§1)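 Each value is an average log2 ratio of fragment to vehicle, tested by unpaired t-test. The underlying Spectronaut label-free quantities were global-median-normalised, and only proteins with ≥2 unique peptides were included. Triplicate HEK293T lysate samples (495 µg) were exposed to fragment at 200 µM or vehicle for 3 h, then to Biotin-Ahx-Ub-VS at 0.5 µM final for 1 h, before NeutrAvidin enrichment of labelled DUBs, LysC and trypsin digestion, and diaPASEF LC-MS/MS.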

[2] = target: USP24 (UniProt Q9UPU5)
How it was run: as §1

[3] = target: T2, USP25 (UniProt Q9UHP3)
T2 sequence (whole entry): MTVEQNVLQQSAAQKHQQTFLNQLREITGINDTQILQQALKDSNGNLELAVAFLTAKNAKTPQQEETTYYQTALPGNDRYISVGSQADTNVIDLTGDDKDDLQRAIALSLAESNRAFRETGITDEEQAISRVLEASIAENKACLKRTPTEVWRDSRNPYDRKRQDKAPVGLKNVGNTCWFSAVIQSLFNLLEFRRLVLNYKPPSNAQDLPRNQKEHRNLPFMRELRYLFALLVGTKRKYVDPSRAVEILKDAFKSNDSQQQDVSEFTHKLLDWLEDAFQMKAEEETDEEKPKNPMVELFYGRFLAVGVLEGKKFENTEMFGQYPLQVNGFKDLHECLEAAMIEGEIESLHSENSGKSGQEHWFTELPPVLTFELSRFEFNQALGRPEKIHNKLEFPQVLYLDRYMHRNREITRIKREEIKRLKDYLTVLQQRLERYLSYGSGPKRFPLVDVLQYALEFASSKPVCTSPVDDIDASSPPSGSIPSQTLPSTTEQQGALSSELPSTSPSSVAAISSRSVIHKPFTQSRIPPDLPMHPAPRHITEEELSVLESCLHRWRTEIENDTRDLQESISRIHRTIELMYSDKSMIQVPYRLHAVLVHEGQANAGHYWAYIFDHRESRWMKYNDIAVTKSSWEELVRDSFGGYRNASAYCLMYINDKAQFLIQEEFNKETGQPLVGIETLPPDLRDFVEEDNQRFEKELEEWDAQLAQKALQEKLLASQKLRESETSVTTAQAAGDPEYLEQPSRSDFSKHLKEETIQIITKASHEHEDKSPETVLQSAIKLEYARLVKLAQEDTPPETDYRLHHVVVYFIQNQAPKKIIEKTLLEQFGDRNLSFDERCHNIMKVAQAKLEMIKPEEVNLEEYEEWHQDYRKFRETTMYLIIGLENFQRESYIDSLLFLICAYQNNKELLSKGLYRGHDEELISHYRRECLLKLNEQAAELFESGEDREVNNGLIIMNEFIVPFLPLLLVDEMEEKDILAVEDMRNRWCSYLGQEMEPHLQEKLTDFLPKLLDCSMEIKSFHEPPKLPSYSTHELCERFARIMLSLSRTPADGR
How it was run: as §1

[4] = target: T3, USP28 (UniProt Q96RU2)
T3 sequence (whole entry): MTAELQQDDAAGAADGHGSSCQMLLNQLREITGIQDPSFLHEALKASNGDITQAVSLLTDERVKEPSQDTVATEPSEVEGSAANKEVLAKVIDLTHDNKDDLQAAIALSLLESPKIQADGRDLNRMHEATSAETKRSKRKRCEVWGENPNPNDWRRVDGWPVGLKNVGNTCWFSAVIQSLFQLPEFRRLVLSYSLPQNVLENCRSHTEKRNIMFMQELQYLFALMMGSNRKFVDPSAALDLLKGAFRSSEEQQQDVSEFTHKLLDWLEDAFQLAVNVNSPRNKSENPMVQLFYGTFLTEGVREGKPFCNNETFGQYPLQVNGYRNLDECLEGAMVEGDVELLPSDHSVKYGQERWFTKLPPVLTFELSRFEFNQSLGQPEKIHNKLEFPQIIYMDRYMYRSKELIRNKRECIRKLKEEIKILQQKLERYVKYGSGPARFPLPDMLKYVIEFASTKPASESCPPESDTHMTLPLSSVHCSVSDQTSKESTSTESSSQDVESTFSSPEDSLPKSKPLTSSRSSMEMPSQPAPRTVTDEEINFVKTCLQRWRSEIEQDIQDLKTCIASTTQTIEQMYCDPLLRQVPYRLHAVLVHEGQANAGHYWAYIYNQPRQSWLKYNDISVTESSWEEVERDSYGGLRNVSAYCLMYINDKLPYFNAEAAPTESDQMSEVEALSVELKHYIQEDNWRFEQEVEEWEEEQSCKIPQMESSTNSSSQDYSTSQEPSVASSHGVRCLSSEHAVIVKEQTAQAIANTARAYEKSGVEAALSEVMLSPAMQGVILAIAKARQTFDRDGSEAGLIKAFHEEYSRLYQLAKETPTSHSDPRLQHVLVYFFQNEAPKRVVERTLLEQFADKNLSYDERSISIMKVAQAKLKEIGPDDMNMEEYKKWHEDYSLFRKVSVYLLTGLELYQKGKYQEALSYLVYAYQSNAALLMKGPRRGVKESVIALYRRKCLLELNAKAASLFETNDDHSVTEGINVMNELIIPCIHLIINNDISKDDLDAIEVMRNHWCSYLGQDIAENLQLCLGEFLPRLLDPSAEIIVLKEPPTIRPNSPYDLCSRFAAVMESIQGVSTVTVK
How it was run: as §1

Measured: log2 ratio of Biotin-Ahx-Ub-VS probe labelling

USP24, sequence (Q9UPU5 whole entry): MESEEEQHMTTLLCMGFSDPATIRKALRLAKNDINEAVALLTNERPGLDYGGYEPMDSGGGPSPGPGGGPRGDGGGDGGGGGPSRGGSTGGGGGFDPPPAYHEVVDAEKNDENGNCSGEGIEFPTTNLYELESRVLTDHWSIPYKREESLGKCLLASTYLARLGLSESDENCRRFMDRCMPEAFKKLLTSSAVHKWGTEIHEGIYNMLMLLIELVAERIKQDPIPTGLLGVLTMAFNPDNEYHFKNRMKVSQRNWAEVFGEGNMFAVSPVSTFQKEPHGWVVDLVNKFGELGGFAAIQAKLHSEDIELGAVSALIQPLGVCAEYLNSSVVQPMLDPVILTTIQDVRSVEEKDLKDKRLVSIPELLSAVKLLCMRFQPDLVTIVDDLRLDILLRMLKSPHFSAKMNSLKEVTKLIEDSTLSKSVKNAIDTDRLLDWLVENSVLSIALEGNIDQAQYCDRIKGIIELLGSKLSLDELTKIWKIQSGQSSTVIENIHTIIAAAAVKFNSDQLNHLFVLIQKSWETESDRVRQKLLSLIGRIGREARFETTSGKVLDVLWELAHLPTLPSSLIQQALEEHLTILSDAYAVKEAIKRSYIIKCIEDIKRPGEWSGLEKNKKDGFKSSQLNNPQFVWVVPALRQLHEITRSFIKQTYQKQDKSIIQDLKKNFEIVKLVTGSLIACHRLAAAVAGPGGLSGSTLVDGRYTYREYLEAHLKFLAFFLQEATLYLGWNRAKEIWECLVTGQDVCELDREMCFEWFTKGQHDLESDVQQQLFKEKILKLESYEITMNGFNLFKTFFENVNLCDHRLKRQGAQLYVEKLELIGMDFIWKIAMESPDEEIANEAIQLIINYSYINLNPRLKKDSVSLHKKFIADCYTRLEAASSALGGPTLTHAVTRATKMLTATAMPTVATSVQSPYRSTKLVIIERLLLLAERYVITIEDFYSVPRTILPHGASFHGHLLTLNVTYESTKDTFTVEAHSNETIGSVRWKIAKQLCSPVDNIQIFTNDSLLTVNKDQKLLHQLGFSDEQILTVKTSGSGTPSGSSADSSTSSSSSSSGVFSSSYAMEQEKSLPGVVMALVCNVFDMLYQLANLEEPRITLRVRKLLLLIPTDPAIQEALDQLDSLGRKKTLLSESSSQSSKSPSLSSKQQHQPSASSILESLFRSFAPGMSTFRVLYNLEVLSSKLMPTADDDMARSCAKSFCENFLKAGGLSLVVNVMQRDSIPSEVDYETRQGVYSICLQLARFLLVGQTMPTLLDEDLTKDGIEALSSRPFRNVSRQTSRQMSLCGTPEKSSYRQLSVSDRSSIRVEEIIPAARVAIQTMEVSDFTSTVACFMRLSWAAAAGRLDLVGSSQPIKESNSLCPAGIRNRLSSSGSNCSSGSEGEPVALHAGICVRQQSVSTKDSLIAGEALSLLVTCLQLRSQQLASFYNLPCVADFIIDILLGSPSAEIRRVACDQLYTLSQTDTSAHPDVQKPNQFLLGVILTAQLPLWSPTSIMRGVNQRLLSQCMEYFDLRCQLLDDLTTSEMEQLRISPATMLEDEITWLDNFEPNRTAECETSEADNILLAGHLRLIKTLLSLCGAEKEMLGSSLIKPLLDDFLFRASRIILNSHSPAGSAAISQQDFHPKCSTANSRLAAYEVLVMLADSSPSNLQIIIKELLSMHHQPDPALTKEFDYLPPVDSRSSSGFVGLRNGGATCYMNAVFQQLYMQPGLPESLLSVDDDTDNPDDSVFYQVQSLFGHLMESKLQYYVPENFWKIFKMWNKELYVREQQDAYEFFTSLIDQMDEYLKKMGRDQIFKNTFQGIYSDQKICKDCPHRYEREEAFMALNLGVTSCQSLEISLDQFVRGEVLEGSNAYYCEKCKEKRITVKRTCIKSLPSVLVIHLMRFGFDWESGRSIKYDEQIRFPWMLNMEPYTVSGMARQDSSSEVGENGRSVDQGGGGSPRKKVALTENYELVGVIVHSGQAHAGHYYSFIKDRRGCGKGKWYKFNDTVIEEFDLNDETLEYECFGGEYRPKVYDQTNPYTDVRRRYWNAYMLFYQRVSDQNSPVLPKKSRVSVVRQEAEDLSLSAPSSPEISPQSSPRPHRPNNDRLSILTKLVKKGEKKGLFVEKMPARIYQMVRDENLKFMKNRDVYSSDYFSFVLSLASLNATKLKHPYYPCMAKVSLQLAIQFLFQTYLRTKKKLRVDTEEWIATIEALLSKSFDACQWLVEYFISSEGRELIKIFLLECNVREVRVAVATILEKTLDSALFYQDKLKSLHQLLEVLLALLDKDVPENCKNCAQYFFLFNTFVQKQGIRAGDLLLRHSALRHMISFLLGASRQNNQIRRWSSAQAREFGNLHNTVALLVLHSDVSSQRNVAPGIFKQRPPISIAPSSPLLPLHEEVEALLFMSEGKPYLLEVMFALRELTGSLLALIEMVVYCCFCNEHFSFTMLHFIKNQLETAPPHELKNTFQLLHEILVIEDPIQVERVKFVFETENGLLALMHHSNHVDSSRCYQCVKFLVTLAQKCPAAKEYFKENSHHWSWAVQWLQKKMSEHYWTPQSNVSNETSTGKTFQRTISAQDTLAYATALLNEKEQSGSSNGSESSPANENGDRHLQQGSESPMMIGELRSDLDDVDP

Cl.Cn1c(CNC(=O)CCl)nc2cccnc21
inactive: [1] -0.0671 | [2] -0.218 | [3] -0.148 | [4] -0.316
